According to PubChem BioAssay AID1159580 (chemical genetic matrix, 2015):
In all, about 5,500 compounds went through this assay and about 2,000 (36%) were called active. Another 18% or so got no clear call; they are omitted. No stated cut-off is given here; in the data, active means normalized growth mostly below about 0.91 (no sharp cut-off); inconclusive means no clear call, values can overlap the other calls; inactive means mostly above about 0.92. Some of the results follow.

Test: chemical genetic growth profiling, strain panel (AID 1159580);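 further: tested at 20 µM; growth read once vehicle control cultures reached saturation at 30 °C; 1 = growth at the plate median or of vehicle wells; lower values mean less growth of the strain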
Conditions: growth OD
[1] = S. cerevisiae deletion strains, locus YDL101C, strain DUN1, active compounds read low
[2] = S. cerevisiae deletion strains, locus YHR030C, strain SLT2, active compounds read low

Measured: normalized growth

O=[N+]([O-])c1cc(Cl)c(Sc2ccccc2)cc1Sc1ccccc1
inactive: S. cerevisiae deletion strains, locus YAL013W, strain DEP1, active compounds read low 0.995 | S. cerevisiae deletion strains, locus YBR229C, strain ROT2, active compounds read low 0.999 | S. cerevisiae deletion strains, locus YCL061C, strain MRC1, active compounds read low 0.974 | [1] 1.01 | S. cerevisiae deletion strains, locus YDR150W, strain NUM1, active compounds read low 0.983 | S. cerevisiae deletion strains, locus YEL061C, strain CIN8, active compounds read low 0.998 | S. cerevisiae deletion strains, locus YGR078C, strain PAC10, active compounds read low 0.999 | [2] 0.922 | S. cerevisiae deletion strains, locus YHR087W, strain rtc3, active compounds read low 0.998 | S. cerevisiae deletion strains, locus YJL187C, strain SWE1, active compounds read low 1.03 | S. cerevisiae deletion strains, locus YJR043C, strain POL32, active compounds read low 0.992 | S. cerevisiae deletion strains, locus YJR075W, strain HOC1, active compounds read low 0.994 | S. cerevisiae deletion strains, locus YLR039C, strain RIC1, active compounds read low 0.998 | S. cerevisiae deletion strains, locus YLR058C, strain SHM2 (second series), active compounds read low 0.992 | S. cerevisiae deletion strains, locus YLR085C, strain ARP6, active compounds read low 1.03 | S. cerevisiae deletion strains, locus YLR262C, strain YPT6, active compounds read low 0.909 | S. cerevisiae deletion strains, locus YML094W, strain GIM5, active compounds read low 1.03 | S. cerevisiae deletion strains, locus YMR219W, strain ESC1, active compounds read low 1.01 | S. cerevisiae deletion strains, locus YMR263W, strain SAP30, active compounds read low 1.01 | S. cerevisiae deletion strains, locus YNL153C, strain GIM3, active compounds read low 0.993 | S. cerevisiae deletion strains, locus YNL298W, strain CLA4 (second series), active compounds read low 1.01 | S. cerevisiae deletion strains, locus YNL322C, strain KRE1, active compounds read low 1.01 | S. cerevisiae deletion strains, locus YNR030W, strain Alg12, active compounds read low 0.977 | S. cerevisiae deletion strains, locus YOL006C, strain TOP1, active compounds read low 0.998 | S. cerevisiae deletion strains, locus YPL055C, strain LGE1, active compounds read low 1.01 | S. cerevisiae deletion strains, locus YPL241C, strain CIN2, active compounds read low 1.01 | S. cerevisiae deletion strains, locus YPR135W, strain CTF4, active compounds read low 0.925 | S. cerevisiae strains, strain wild type, active compounds read low 1.01

O=[N+]([O-])c1ccc(Sc2ccccc2)cc1O
active: S. cerevisiae deletion strains, locus YLR113W, strain HOG1, active compounds read low 0.736 | S. cerevisiae deletion strains, locus YPR106W, strain ISR1, active compounds read low 0.875
inactive: S. cerevisiae deletion strains, locus YAR019C, strain CDC15, active compounds read low 0.915 | S. cerevisiae deletion strains, locus YBL105C, strain PKC1, active compounds read low 0.925 | S. cerevisiae deletion strains, locus YBR135W, strain CKS1, active compounds read low 0.927 | S. cerevisiae deletion strains, locus YBR136W, strain MEC1, active compounds read low 0.924 | S. cerevisiae deletion strains, locus YBR160W, strain CDC28, active compounds read low 0.929 | S. cerevisiae deletion strains, locus YDL017W, strain CDC7, active compounds read low 0.929 | S. cerevisiae deletion strains, locus YDL028C, strain MPS1, active compounds read low 0.931 | [1] 0.914 | S. cerevisiae deletion strains, locus YDL108W, strain KIN28, active compounds read low 0.927 | S. cerevisiae deletion strains, locus YDL132W, strain cdc53, active compounds read low 0.909 | S. cerevisiae deletion strains, locus YDL214C, strain PRR2, active compounds read low 0.823 | S. cerevisiae deletion strains, locus YDR052C, strain DBF4, active compounds read low 0.943 | S. cerevisiae deletion strains, locus YDR054C, strain cdc34, active compounds read low 0.899 | S. cerevisiae deletion strains, locus YDR226W, strain ADK1, active compounds read low 0.958 | S. cerevisiae deletion strains, locus YDR477W, strain SNF1, active compounds read low 0.844 | S. cerevisiae deletion strains, locus YER123W, strain YCK3, active compounds read low 0.78 | S. cerevisiae deletion strains, locus YER133W, strain GLC7, active compounds read low 0.831 | S. cerevisiae deletion strains, locus YFL009W, strain cdc4, active compounds read low 0.91 | S. cerevisiae deletion strains, locus YFL029C, strain CAK1, active compounds read low 0.928 | S. cerevisiae deletion strains, locus YFR003C, strain YPI1, active compounds read low 0.928 | S. cerevisiae deletion strains, locus YFR019W, strain FAB1, active compounds read low 0.895 | S. cerevisiae deletion strains, locus YFR028C, strain CDC14, active compounds read low 0.959 | S. cerevisiae deletion strains, locus YGR040W, strain KSS1, active compounds read low 0.84 | S. cerevisiae deletion strains, locus YGR052W, strain FMP48, active compounds read low 0.817 | S. cerevisiae deletion strains, locus YGR092W, strain DBF2, active compounds read low 0.709 | [2] 0.904 | S. cerevisiae deletion strains, locus YHR079C, strain IRE1, active compounds read low 0.812 | S. cerevisiae deletion strains, locus YHR082C, strain KSP1, active compounds read low 0.838 | S. cerevisiae deletion strains, locus YHR205W, strain SCH9, active compounds read low 0.864 | S. cerevisiae deletion strains, locus YIL147C, strain SLN1, active compounds read low 0.923 | S. cerevisiae deletion strains, locus YJL095W, strain BCK1, active compounds read low 0.806 | S. cerevisiae deletion strains, locus YJL128C, strain PBS2, active compounds read low 0.843 | S. cerevisiae deletion strains, locus YJL157C, strain FAR1, active compounds read low 0.796 | S. cerevisiae deletion strains, locus YJR016C, strain ILV3, active compounds read low 0.913 | S. cerevisiae deletion strains, locus YJR066W, strain TOR1 (second series), active compounds read low 0.834 | S. cerevisiae deletion strains, locus YJR066W, strain TOR1, active compounds read low 0.827 | S. cerevisiae deletion strains, locus YKL048C, strain ELM1, active compounds read low 0.878 | S. cerevisiae deletion strains, locus YKL067W, strain YNK1, active compounds read low 0.821 | S. cerevisiae deletion strains, locus YKL101W, strain HSL1, active compounds read low 0.862 | S. cerevisiae deletion strains, locus YKL193C, strain SDS22, active compounds read low 0.921 | S. cerevisiae deletion strains, locus YKL203C, strain TOR2, active compounds read low 0.871 | S. cerevisiae deletion strains, locus YLR133W, strain CKI1, active compounds read low 0.85 | S. cerevisiae deletion strains, locus YLR403W, strain SFP1, active compounds read low 0.8 | S. cerevisiae deletion strains, locus YML070W, strain DAK1, active compounds read low 0.824 | S. cerevisiae deletion strains, locus YMR001C, strain CDC5, active compounds read low 0.919 | S. cerevisiae deletion strains, locus YMR205C, strain PFK2 (second series), active compounds read low 0.824 | S. cerevisiae deletion strains, locus YMR277W, strain FCP1, active compounds read low 0.917 | S. cerevisiae deletion strains, locus YNL006W, strain LST8, active compounds read low 0.925 | S. cerevisiae deletion strains, locus YNL020C, strain ARK1, active compounds read low 0.837 | S. cerevisiae deletion strains, locus YNL161W, strain CBK1, active compounds read low 0.922 | S. cerevisiae deletion strains, locus YNL183C, strain NPR1, active compounds read low 0.828 | S. cerevisiae deletion strains, locus YNL207W, strain RIO2, active compounds read low 0.912 | S. cerevisiae deletion strains, locus YNL222W, strain SSU72, active compounds read low 0.924 | S. cerevisiae deletion strains, locus YNL307C, strain MCK1 (second series), active compounds read low 0.836 | S. cerevisiae deletion strains, locus YOL078W, strain AVO1, active compounds read low 0.903 | S. cerevisiae deletion strains, locus YOL136C, strain PFK27, active compounds read low 0.816 | S. cerevisiae deletion strains, locus YOR061W, strain CKA2, active compounds read low 0.817 | S. cerevisiae deletion strains, locus YOR119C, strain RIO1, active compounds read low 0.892 | S. cerevisiae deletion strains, locus YOR231W, strain MKK1, active compounds read low 0.806 | S. cerevisiae deletion strains, locus YOR329C, strain SCD5, active compounds read low 0.92 | S. cerevisiae deletion strains, locus YPL031C, strain PHO85, active compounds read low 0.807 | S. cerevisiae deletion strains, locus YPL153C, strain RAD53, active compounds read low 0.828 | S. cerevisiae deletion strains, locus YPL204W, strain HRR25, active compounds read low 0.798 | S. cerevisiae deletion strains, locus YPL209C, strain IPL1, active compounds read low 0.923 | S. cerevisiae deletion strains, locus YPL256C, strain CLN2, active compounds read low 0.895 | S. cerevisiae deletion strains, locus YPR025C, strain CCL1, active compounds read low 0.924 | S. cerevisiae deletion strains, locus YPR111W, strain DBF20, active compounds read low 0.89 | S. cerevisiae deletion strains, strain NNK1, active compounds read low 0.892 | S. cerevisiae deletion strains, strain TSCII, active compounds read low 0.906
